Compound activity as filed in PubChem BioAssay.
NadD block = blocks S. aureus nicotinate mononucleotide adenylyltransferase; purified NadD enzyme, colorimetric absorbance read-out; inhibition, % at 20 µM; actives 0.78% (n = 360,000); in the data active means inhibition above about 26%
GRIN3A LBD mod = modulators (binders) of human NR3A ligand-binding domain. NR3A LBD differential scanning fluorimetry, Tm shift; 0% = protein alone, 100% = glycine-bound protein. Tm shift relative to glycine control, % at 25 µM. actives 2.5% (n = 340,000);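 active means melting temperature shift of at least 10% of the positive control shift, at one fixed dose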
rCAG binder = binds r(CAG) RNA repeats. r(CAG) RNA repeat, TO-PRO-1 dye displacement fluorescence. inhibition, % at 3 µM. actives 1.3% (n = 370,000);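 active means inhibition above the plate cutoff, the mean of all test compounds on that plate plus 3 SD, cut at about 35% in these data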;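 further: 0% = DMSO alone and 100% = 100 µM mitoxantrone as full dye displacement; higher means more dye released from RNA so lower well fluorescence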
FAS TE block = blocks the thioesterase domain of human fatty acid synthase | P49327 | recombinant FAS-TE, OMFH fluorogenic substrate, fluorescence endpoint | inhibition, % at 15 µM | actives 0.67% (n = 360,000) | AID 602261;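 active means compounds whose normalised, plate-corrected inhibition of enzyme fluorescence in the single-dose primary screen is 50% or more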;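 further: 0% = DMSO with enzyme and 100% = substrate without enzyme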
rCAG bind conf = r(CAG) RNA repeat binding, confirmation; AID 652065; shares compounds with rCAG binder; inhibition, % at 3 µM; actives 70% (n = 4,300); TO-PRO-1 dye displacement fluorescence;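 active means inhibition above a per-plate cutoff, the mean inhibition of sample wells plus 3 SD, cut at about 35% in these data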;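 further: loss of TO-PRO-1 fluorescence as compound displaces dye from 1x1 AA loop RNA; 0% = DMSO only wells and 100% = 100 µM mitoxantrone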
DNA CAG counter = DNA CAG dye complex inhibition counter-screen; AID 652068; shares compounds with rCAG binder; d(CAG) DNA oligo TO-PRO-1 dye displacement, fluorescence; actives 94% (n = 4,300); inhibition, % at 3 µM;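 active means inhibition above its plate's cutoff, the mean test-well inhibition plus 3 SD, cut at about 4.8% in these data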;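 further: 0% = DNA dye mix with DMSO and 100% = 100 µM mitoxantrone; hits displace the dye from DNA and so lower well fluorescence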
DNA CAG DR = DNA CAG dye complex inhibition, dose response counter-screen; shares compounds with rCAG binder; DNA CAG/GTC duplex TO-PRO-1 dye displacement fluorescence; IC50, µM; actives 20% (n = 250); in the data active means IC50 below about 10 µM
* hit, by the source's call; i = inactive; · = no result shown. Rows were chosen to be rich in hits. Some 4.3% of all compounds tested hit in one or more screens of this group.

SMILES	NadD block	GRIN3A LBD mod	rCAG binder	FAS TE block	rCAG bind conf	DNA CAG counter	others
Cc1ccc(C(=O)CSc2nnc(-c3ccccn3)n2-c2ccccc2)cc1	·	·	3.2	·	·	·
O=C(CCN1C(=O)S/C(=C\c2ccc(F)cc2)C1=O)Nc1ccc(O)cc1C(=O)O	-1.9	-2.0	48.7*	-4.0	28.1	6.8*
O=C(Nc1cc(S(=O)(=O)Nc2ccccc2Cl)ccc1O)c1ccc(F)cc1F	0.1	-8.7	25.0	-10.7	·	·
CCCOc1ccc(C(=O)NNC(=S)NC(=O)c2ccccc2[N+](=O)[O-])cc1	8.9	-10.9	35.8*	-2.9	20.4	7.0*
Cc1[nH]n(-c2ncc(-c3ccccc3)s2)c(=O)c1C(c1ccc(Br)cc1)C(C#N)C#N (configuration not stated)	23.2	5.5	56.6*	4.1	80.1*	50.3*
CSc1nnc(-c2ccccc2N=Cc2c(C)[nH]n(-c3ccc4ccccc4c3)c2=O)c(=O)[nH]1	28.6	9.4	67.7*	15.8	70.5*	32.4*	DNA CAG DR=9.19*
Cc1cc(NS(=O)(=O)c2ccc(NC(=O)COc3ccccc3C(C)(C)C)cc2)no1	12.8	-6.7	71.5*	5.9	58.1*	24.7*
Cc1ccc(S(=O)(=O)c2c(N)n(CCCO)c3nc4ccccc4nc23)cc1	1.7	-1.3	4.2	11.0	·	·
O=C1NN(c2ccccc2)C(=O)/C1=C/c1coc2ccccc2c1=O	7.8	-8.7	39.2*	-11.2	10.6	2.5
Cc1ccc(-c2nc3ccc(Cl)cn3c2Cc2cccc(F)c2)cc1	3.9	·	38.3*	13.7	2.8	2.7
Cc1ccc(S(=O)(=O)Oc2ccccc2/C=C2\SC(=O)NC2=O)cc1	-1.1	-34.8	42.0*	-1.8	30.2	7.4*
Clc1ccc(NCc2cccnc2)cc1	-4.1	2.1	-0.1	-6.0	·	·
O=C(COc1cccc2ccccc12)Nc1ccc(Cl)cc1C(=O)O	-1.3	2.2	68.0*	12.0	66.2*	18.8*
COc1ccc(-c2nn(-c3ccccc3)cc2/C=N/Nc2cccc(C(=O)O)c2)cc1	12.7	-5.2	37.3*	15.4	48.0*	20.0*
Cc1ccc(S(=O)(=O)c2c(N)n(CCC(C)C)c3nc4ccccc4nc23)cc1	16.8	2.6	11.3	31.4	·	·
Cc1ccc(C2CCC3(CCC(=O)N3CCOC(=O)Nc3cccc(C#N)c3)CC2)cc1 (configuration not stated)	·	·	3.6	·	·	·
N#Cc1ccc(OC[C@@H](O)CN2CCC(C(O)(c3ccccc3)c3ccccc3)CC2)cc1	·	·	2.8	·	·	·
CC(C)C[C@@H]1COc2cc(Br)ccc2S(=O)(=O)N1Cc1cn(CC2CCCCC2)nn1	·	·	0.5	·	·	·
COc1cc(C)c2c(c1C=O)Oc1c(c(C)c(O)c3c1C(O)OC3=O)OC2=O (configuration not stated)	10.8	-4.3	53.9*	19.8	34.4	7.0*
C[C@H]1CCCN1c1cccc2c1S(=O)(=O)N1CC[C@@H](C1)O2	·	·	4.5	·	·	·
O=C(N[C@H](C(=O)N1CCC[C@H]1C(=O)NCc1ccccc1)C1CCCCC1)c1ccc(Cl)c(Cl)c1	·	·	1.2	·	·	·
O=C(Nc1nnc(CSCc2ccc(F)cc2)s1)c1cccc([N+](=O)[O-])c1	-4.9	8.7	1.9	35.2	·	·
CCCC[C@@H]1C=C(C(=O)O)[C@H](c2ccc(C)cc2)N1S(=O)(=O)c1ccc(C)cc1	-3.6	0.9	31.6	-4.2	·	·
Cc1ccc(-n2c(=S)sc3c(=O)n(-c4ccccc4F)c(SCC(=O)O)nc32)cc1C	-0.2	0.3	47.2*	-5.3	46.4*	13.4*
COC(=O)[C@]12C[C@H](CC(=O)NCCCCc3ccccc3)C(=O)N(CCC3=CCCCC3)C1=C[C@H](C(C)C)O[C@@H]2C1CC1	·	·	6.3	·	·	·
SMILES	NadD block	GRIN3A LBD mod	rCAG binder	FAS TE block	rCAG bind conf	DNA CAG counter	others
COC(=O)C1=C(C)N(C)C(=NCc2ccc3c(c2)OCO3)NC1c1cccc(F)c1 (configuration not stated)	·	·	8.2	·	·	·
O=C(CSc1nc(-c2ccc(Cl)cc2)[nH]c(=O)n1)Nc1cccc(Cl)c1	12.0	12.1*	57.0*	43.9	66.0*	29.6*
C/C=C/C=C(/NC(=O)c1ccccc1)C(=O)Nc1ccccc1	1.0	0.3	-3.5	-5.1	·	·
O=C(Nc1c(-c2ccc(C(F)(F)F)cc2)nc2ncccn12)c1ccc(F)cc1	·	·	4.0	·	·	·
Cc1cc(=O)[nH]c(SCC(=O)Nc2nc(-c3ccccc3)cs2)n1	2.6	-4.5	36.1*	-2.3	33.3	9.5*
O=C1N/C(=N\S(=O)(=O)c2ccccc2)S/C1=C\c1cc([N+](=O)[O-])ccc1O	0.9	14.0*	67.1*	-5.0	51.8*	11.6*	DNA CAG DR=>29.9
Cc1ccc2nc(N3C(=O)C(O)=C(C(=O)c4ccco4)C3c3ccc(O)cc3)sc2c1 (configuration not stated)	10.8	·	66.9*	-1.3	49.6*	15.5*
COc1ccc(Br)cc1C1CC(=O)N2CN(Cc3ccccc3)CSC2=C1C#N (configuration not stated)	12.4	-6.7	37.7*	-0.2	30.1	12.6*
Cc1ccc(C)c(/C=C(\C(=O)O)c2ccc(S(=O)(=O)N3CCCCC3)s2)c1	9.6	-4.8	46.7*	5.1	45.2*	18.5*
Cc1ccc(C(=O)Nc2ccc(S(=O)(=O)Nc3cnc4ccccc4n3)cc2)cc1	2.2	-1.0	42.6*	-3.9	34.0	11.8*
Cc1cc(C)nc(NS(=O)(=O)c2ccc(NC(=O)c3nn(-c4ccccc4)ccc3=O)cc2)n1	2.3	1.8	-0.9	-4.1	·	·
COc1ccc(-c2c(-c3ccccc3OC)sc3ccccc23)cc1F	·	·	7.6	·	·	·
NC1(N2SC(S)=C3CCCC=C32)CCCCC1	·	·	11.0	·	·	·
COc1ccc(S(=O)(=O)CC(=O)c2cc3cc(Br)ccc3oc2=O)cc1	27.0	-6.8	50.9*	1.1	48.2*	23.1*
CCc1cc2c(nc1CC)CCCN2S(=O)(=O)c1c(C)noc1C	·	·	1.0	·	·	·
Cc1cccc(-n2ccc(=O)c(C(=O)Nc3ccc(S(=O)(=O)Nc4onc(C)c4C)cc3)n2)c1	5.1	0.4	39.1*	-5.9	43.4*	12.3*
COC(=O)C1CN(CC(C)C)CCS(=O)(=O)N1Cc1ccc(C(F)(F)F)cc1 (configuration not stated)	·	·	-2.5	·	·	·
CC(C)CCCCCCCCc1cccc(O)c1C(=O)O	·	·	89.4*	·	86.5*	52.0*
